This is part of a sample that, as a whole, favours compounds with a hit. Of some 79,000 tested, about 15% had one in any assay. Values without a mark were called inactive. Calls of active or inactive are those of the source. No stated cut-off is given here; in the data, active means growth inhibition above about 70%; inactive means the rest.
Key:
[1] = NCI Yeast Anticancer Drug Screen. Data for the rad50 strain (AID 155);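 further: 0% = growth of vehicle-only cultures of the same strain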; conditions: S. cerevisiae rad50 strain growth inhibition, hits give high values
Method in brief: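 A DNA repair-deficient yeast mutant serves as the test organism; compound-induced growth inhibition is calculated against vehicle-treated cells.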

[2] = NCI Yeast Anticancer Drug Screen. Data for the mec2-1 strain (AID 157); conditions: S. cerevisiae mec2-1 strain, hits give high values
Method in brief: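 Cells of the genetically defined mec2-1 yeast strain are incubated with test compound. Inhibition of growth is calculated against vehicle-treated controls.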

[3] = NCI Yeast Anticancer Drug Screen. Data for the sgs1 mgt1 strain (AID 161);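 further: 0% = growth of cultures given vehicle only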; conditions: S. cerevisiae sgs1 mgt1 strain, hits give high values
Method in brief: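 Read-out: growth inhibition vs vehicle controls. Cells: mutant yeast strain deficient in DNA damage repair.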

[4] = NCI Yeast Anticancer Drug Screen. Data for the cln2 rad14 strain (AID 165);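 further: 0% = growth equal to vehicle treated cultures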; conditions: S. cerevisiae cln2 rad14 strain, hits give high values
Method in brief: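 The screen exposed genetically defined yeast (cln2 rad14) to test compounds and scored growth inhibition relative to vehicle-treated controls.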

[5] = NCI Yeast Anticancer Drug Screen. Data for the bub3 strain (AID 167); conditions: S. cerevisiae bub3 mutant strain, hits give high values
Method in brief: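 Inhibition values come from growth of compound-treated mutant yeast normalised to vehicle-treated controls.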

[6] = NCI Yeast Anticancer Drug Screen. Data for the mlh1 rad18 strain (AID 175); conditions: S. cerevisiae mlh1 rad18 strain growth inhibition, hits give high values
Method in brief: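 Compound-treated yeast growth, normalised to vehicle controls. Strain bears defined DNA repair mutations.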

[7] = at 5.0 µM (retest, dose inferred, filed as 0.5)
[8] = at 50.0 µM (retest, dose inferred, filed as 5.0)

SMILES	growth inhibition [1, 7]	growth inhibition [1, 8]	growth inhibition ([1]; at 50.0 µM)	growth inhibition [2, 7]	growth inhibition [2, 8]	growth inhibition ([2]; at 50.0 µM)	growth inhibition [3, 7]	growth inhibition [3, 8]	growth inhibition ([3]; at 50.0 µM)	growth inhibition [4, 7]	growth inhibition [4, 8]	growth inhibition ([4]; at 50.0 µM)	growth inhibition [5, 7]	growth inhibition [5, 8]	growth inhibition ([5]; at 50.0 µM)	growth inhibition [6, 7]	growth inhibition [6, 8]	growth inhibition ([6]; at 50.0 µM)
CN(C)CCCCCNc1c2ccccc2nc2cccc([N+](=O)[O-])c12	73% (active)	95% (active)	90% (active)	52%	97% (active)	91.2% (active)	29%	33%	89.2% (active)	37%	62%	92.3% (active)	23%	47%	89% (active)	78% (active)	96% (active)	87.7% (active)
COC(=O)c1ccc(CCC2=CC(=O)C=CC2=O)cc1	39%	99% (active)	84.3% (active)	39%	100% (active)	92.8% (active)	35%	100% (active)	91.2% (active)	29%	75% (active)	89.3% (active)	43%	100% (active)	91.3% (active)	49%	99% (active)	65.8%
CC(C)O[C@H]1N(C2CC(N=[N+]=[N-])C(CO)O2)C(=O)NC(=O)[C@]1(C)Br (some centres not stated)	14%	48%	87.1% (active)	-6%	57%	91.2% (active)	0%	56%	90.5% (active)	4%	37%	89% (active)	-7%	40%	90.5% (active)	-4%	63%	91.1% (active)
N#CC(Nc1cccc(C(F)(F)F)c1)c1ccccc1C(F)(F)F (configuration not stated)	-4%	97% (active)	86% (active)	3%	97% (active)	92% (active)	-11%	97% (active)	90.1% (active)	25%	46%	89% (active)	10%	97% (active)	90.5% (active)	-12%	98% (active)	84.8% (active)

Source: PubChem BioAssay (NCI)
